Shiga toxin inh = A qHTS for Small Molecule Inhibitors of Shiga Toxin; actives 9.2% (n = 290,000); Vero cells, Shiga toxin protein synthesis inhibition reporter; inhibition, % at 38.7 µM; AID 2315, 2010; in the data active = inhibition mostly above about 28%, no sharp cut-off; inactive = mostly below about 43%
SARS PLpro yeast = qHTS of Yeast-based Assay for SARS-CoV PLP; S. cerevisiae expressing SARS-CoV PLpro, growth rescue; Potency, µM (series often up to 32.9 µM), usual class: activators; actives 0.19% (n = 330,000); AID 485353, 2010; calls by dose curve; note: nearly all actives have a fitted effect of over 55% in size
Pf growth 96h = Primary qHTS for delayed death inhibitors of the malarial parasite plastid, 96 hour incubation. P. falciparum luciferase reporter growth, 96 h. actives 6.9% (n = 320,000). AID 504834, 2011. Potency, µM (titrated, usually from 28.7 µM), most hits filed as inhibitors
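Erythrocytes infected with luciferase-expressing P. falciparum were dispensed at 2% hematocrit and 0.05% parasitemia (final), then incubated with compounds 96 hours at 37 C in 5% CO2. Luminescence after detection reagent addition reported growth.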
Pf growth 48h = Primary qHTS for delayed death inhibitors of the malarial parasite plastid, 48 hour incubation | P. falciparum luciferase growth in erythrocytes, 48 h | Potency, µM (series often up to 28.7 µM), usual class: inhibitors | actives 5.9% (n = 310,000) | AID 504832, 2011
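Cell-based growth assay: transgenic P. falciparum expressing firefly luciferase, cultured in red cells within RPMI 1640 containing 0.5% w/v Albumax, 24 mM bicarbonate and gentamycin. A drop in luciferase activity indicates inhibition.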
NS1 inh = qHTS Assay for Inhibitors of Influenza NS1 Protein Function. Potency, µM (doses to about 46.1 µM). actives 0.4% (n = 270,000). AID 2326, 2010; calls by dose curve; note: actives are rising curves; nearly all actives have a fitted effect of over 50% in size
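S. cerevisiae expressing influenza A NS1, grown in glucose, washed, then diluted 1:100 into pH 6.0 -URA galactose medium with 23 nl compound. Growth recovery read as OD600; NS1-free strain serves as control.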
Cycloheximide cs = Cycloheximide Counterscreen for Small Molecule Inhibitors of Shiga Toxin; cell reporter, cycloheximide protein synthesis inhibition counterscreen; max response, %; actives 12% (n = 300,000); in the data active = max response mostly above about 13%, no sharp cut-off; inactive = mostly below about 14%; note: read at 38.3 µM for the half of the compounds with a filed dose
A number is an active result; – = inactive; ? = inconclusive; · = no result given; [ ] = remark or other dose. Only some compounds are listed: those with a hit (about 21% of all), similar ones and a draw of the others. Unless noted, calls come from the whole dose curve; as a rule, active = well fitted inhibition curve with a large enough effect; inconclusive = small, poorly fitted or top-dose-only effect, or another doubt; inactive = no such curve, though single readings can be large or run the other way.

SMILES | Shiga toxin inh | SARS PLpro yeast | Pf growth 96h | Pf growth 48h | NS1 inh | Cycloheximide cs
COc1ccc(NC(=O)c2cccc(NC(=O)c3ccccc3)c2)c(OC)c1 | – | – | 10.4µM | – | – | –
COc1ccc(-c2nn(-c3ccccc3)cc2C(=O)N2CCOCC2)cc1 | – | – | ? | – | – | –
COc1ccc(CSc2nnc(-c3ccncc3)n2C)cc1F | 69.7 | – | – | ? | – | –
COc1cc(O)c(C(CCN2CCCCC2)c2ccc(N(C)C)cc2)c(OC)c1 (configuration not stated) | – | – | 0.83µM | 1.3µM | – | –
Nc1nnn(Cc2ccccc2)n1 | – | – | – | – | – | –
O=C(N/N=C/c1ccoc1)c1ccccc1F | 89.8 | – | ? | – | – | 74.6
COc1ccc(N(CC(=O)Nc2cccc3ccccc23)S(C)(=O)=O)cc1 | – | – | – | – | – | 12
Nc1c(-c2n[nH]c(=S)n2-c2ccc(Cl)cc2Cl)cnn1-c1ccccc1 | – | – | – | – | – | –
CC1CCN(C(=O)c2ccc3ccccc3c2)CC1 | 52 | – | ? | – | – | 39
COC(=O)c1sc(S(=O)(=O)Nc2ccc(Br)cc2)c(C(=O)OC)c1C | – | – | – | – | – | –
O=C(c1ccc(Cl)c(Cl)c1)c1cnc(Nc2ccccc2)s1 | – | – | – | – | – | –
Cc1ccc(NS(=O)(=O)c2ccc(OCC(=O)NCC3CCCO3)cc2)cc1 (configuration not stated) | – | – | 9.3µM | – | – | –
COc1ccc(CCNc2oc(Cc3cccc4ccccc34)nc2C#N)cc1OC | – | – | ? | 6.57µM | – | –
COc1ccccc1/C=C/C=C(\C#N)C(=O)NC(C)c1ccccc1 (configuration not stated) | – | – | – | ? | – | 10.8
CC(C)(C)c1ccc(S(=O)(=O)/N=C2\C=C(NS(=O)(=O)c3ccccc3)C(=O)c3ccccc32)cc1 | – | – | – | – | – | –
C/C(CCc1ccccc1)=N\NC(=O)CCc1ccccc1 | – | – | – | – | – | –
CCCCSc1nnc(-c2ccccc2N)c(=O)[nH]1 | 77.4 | – | – | – | – | 27.6
CNC(=O)NC(=O)COC(=O)/C=C/c1cccc(Br)c1 | – | – | – | – | – | –
COc1ccc(C(=O)NC(=S)NNC(=O)c2ccncc2)cc1Br | · | – | ? | 13µM | · | ·
Cc1ccc(S(=O)(=O)NC(CC(C)C)C(=O)NCc2ccco2)cc1 (configuration not stated) | – | – | – | · | – | –
Cc1ccc(NC(=O)c2c3c(nc4ccccc24)CCC3)cc1S(=O)(=O)N(C)C | 50 | – | ? | – | · | 37
COCCNC(=O)c1cn(C)c2ccc(S(=O)(=O)N3CCCC3)cc2c1=O | – | – | – | – | – | –
O=C(c1ccc(CNS(=O)(=O)c2cccc(Cl)c2)cc1)N1CCCCC1 | – | – | – | – | – | –
Cc1[nH]n(-c2ccccc2)c(=O)c1N=Nc1ccc2c(c1)OCCO2 | – | – | – | – | · | –
Cc1cc(C(=O)N/N=C/c2ccc3c(c2)OCO3)c(C)n1-c1ccc(F)cc1 | 62 | – | – | – | – | 27
SMILES | Shiga toxin inh | SARS PLpro yeast | Pf growth 96h | Pf growth 48h | NS1 inh | Cycloheximide cs
NC(=O)c1ccccc1OCc1cccc2ccccc12 | – | – | – | – | – | –
c1ccc(Nc2nc3ccccc3n3cnnc23)cc1 | – | – | – | – | – | –
O=C(NNC(=O)c1ccccc1Br)c1ccc(Cl)c(Cl)c1 | – | – | – | – | – | –
Cn1c(=NC(=O)CS(=O)(=O)c2ccccc2)sc2ccccc21 | · | – | – | – | · | ·
O=C(CSc1cccc2cccnc12)N/N=C/c1ccc(O)cc1 | – | – | – | – | – | –
NC(=O)c1ccccc1NS(=O)(=O)Cc1ccc(Cl)cc1 | – | – | – | – | – | –
COc1ccc(NC(=O)c2ccc(NC3=NC4CS(=O)(=O)CC4S3)cc2)cc1 (configuration not stated) | – | – | 10µM | – | – | –
CCN(CC)CCCN(C(=O)c1ccccc1F)c1nc(-c2ccc(OC)cc2)cs1 | – | – | – | 4.1µM | – | –
Cc1cc(-c2nnc(CCC(=O)NC(Cc3ccccc3)c3ccccc3)o2)no1 (configuration not stated) | – | – | – | ? | – | –
Cc1cc(C)c(S(=O)(=O)c2cccc(C(F)(F)F)c2)c(=O)[nH]1 | – | – | – | ? | – | –
CCN(CC)C(=O)c1cccc(NC(=O)C2CCN(C(=O)c3cccs3)CC2)c1 | · | – | · | · | · | ·
CCCOc1ccc([C@@H]2C3CN(C(=O)OCC)CC=C3C(C#N)=C(N)C2(C#N)C#N)cc1OC (some centres not stated) | – | – | · | 5.9µM | – | –
CSCCOC(=O)COc1ccc(/C=N/NC(=O)c2nn(C)cc2Cl)cc1 | 59 | – | – | – | – | 28
